Assay results as given in ChEMBL document CHEMBL3988442, “University of Dundee, Small-Polar-MMV Screening Library” (2021).
For some assays here: Entries with a potency or affinity are not part of this list.

Tests used:
Parameters in all cases: scale not given: direction of the effect not stated beside the values
[1] = molecular target: Protein translocase subunit SecA (Escherichia coli (strain K12)) (UniProt P10408); assay: Assay to Identify E. coli SecA ATPase Inhibitors; format: functional; details: 30 µM
Chain of Protein translocase subunit SecA (Escherichia coli (strain K12)) (P10408 whole entry): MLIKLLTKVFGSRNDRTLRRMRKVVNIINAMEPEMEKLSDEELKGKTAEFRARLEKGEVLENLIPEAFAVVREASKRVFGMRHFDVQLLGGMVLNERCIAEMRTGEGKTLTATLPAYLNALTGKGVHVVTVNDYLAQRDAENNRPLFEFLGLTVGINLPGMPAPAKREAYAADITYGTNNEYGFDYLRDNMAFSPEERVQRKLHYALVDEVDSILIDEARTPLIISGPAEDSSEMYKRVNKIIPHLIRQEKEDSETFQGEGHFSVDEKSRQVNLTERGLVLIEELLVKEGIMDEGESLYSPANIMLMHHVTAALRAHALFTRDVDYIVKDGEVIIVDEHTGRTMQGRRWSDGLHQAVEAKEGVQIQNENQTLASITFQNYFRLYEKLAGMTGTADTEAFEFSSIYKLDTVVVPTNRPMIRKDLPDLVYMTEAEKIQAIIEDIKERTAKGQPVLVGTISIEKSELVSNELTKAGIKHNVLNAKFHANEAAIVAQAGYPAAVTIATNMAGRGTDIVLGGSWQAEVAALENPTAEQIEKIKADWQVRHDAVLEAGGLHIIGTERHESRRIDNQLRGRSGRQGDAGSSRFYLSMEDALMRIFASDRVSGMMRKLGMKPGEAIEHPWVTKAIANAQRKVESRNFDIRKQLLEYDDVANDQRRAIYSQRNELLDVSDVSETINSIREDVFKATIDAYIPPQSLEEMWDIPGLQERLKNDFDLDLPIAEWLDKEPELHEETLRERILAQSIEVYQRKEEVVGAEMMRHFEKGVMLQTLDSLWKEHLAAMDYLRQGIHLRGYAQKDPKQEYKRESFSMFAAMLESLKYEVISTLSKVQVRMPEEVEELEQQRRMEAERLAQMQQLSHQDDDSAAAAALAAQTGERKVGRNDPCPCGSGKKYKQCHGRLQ

[2] = molecular target: T1, Ubiquitin-activating enzyme e1, putative (Leishmania donovani (strain BPK282A1)) (UniProt E9BSI1); assay: Leishmania donovani Ubiquitin Activating Enzyme (LdE1); format: functional; details: 30 µM
T1 sequence (whole entry): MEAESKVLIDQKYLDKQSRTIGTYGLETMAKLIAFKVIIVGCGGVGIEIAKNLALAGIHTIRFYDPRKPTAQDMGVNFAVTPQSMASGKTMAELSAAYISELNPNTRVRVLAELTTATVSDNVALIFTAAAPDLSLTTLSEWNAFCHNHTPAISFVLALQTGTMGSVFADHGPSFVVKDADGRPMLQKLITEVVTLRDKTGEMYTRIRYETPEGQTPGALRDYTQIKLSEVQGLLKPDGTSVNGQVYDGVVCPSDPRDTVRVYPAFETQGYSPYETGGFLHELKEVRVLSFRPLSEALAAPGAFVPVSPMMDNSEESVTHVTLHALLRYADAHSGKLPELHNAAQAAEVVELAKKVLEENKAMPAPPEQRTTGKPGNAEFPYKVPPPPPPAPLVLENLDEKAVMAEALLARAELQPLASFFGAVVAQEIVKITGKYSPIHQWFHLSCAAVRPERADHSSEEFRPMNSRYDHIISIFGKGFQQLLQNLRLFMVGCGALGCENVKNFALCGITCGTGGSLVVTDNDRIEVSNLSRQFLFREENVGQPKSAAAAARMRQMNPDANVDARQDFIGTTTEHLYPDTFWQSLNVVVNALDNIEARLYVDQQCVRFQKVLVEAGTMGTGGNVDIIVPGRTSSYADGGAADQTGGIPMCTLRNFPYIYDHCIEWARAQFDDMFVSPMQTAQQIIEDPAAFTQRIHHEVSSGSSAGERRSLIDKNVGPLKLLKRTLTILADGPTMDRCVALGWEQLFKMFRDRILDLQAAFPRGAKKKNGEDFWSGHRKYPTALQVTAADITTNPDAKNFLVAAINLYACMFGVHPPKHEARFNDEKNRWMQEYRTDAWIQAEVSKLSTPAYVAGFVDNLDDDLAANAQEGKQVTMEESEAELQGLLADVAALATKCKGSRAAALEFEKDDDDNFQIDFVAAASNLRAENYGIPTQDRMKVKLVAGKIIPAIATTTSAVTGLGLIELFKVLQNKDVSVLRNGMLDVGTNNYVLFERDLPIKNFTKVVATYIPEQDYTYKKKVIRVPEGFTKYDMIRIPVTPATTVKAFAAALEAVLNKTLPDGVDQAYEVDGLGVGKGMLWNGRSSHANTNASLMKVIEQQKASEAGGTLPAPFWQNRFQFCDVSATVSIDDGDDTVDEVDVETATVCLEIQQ

[3] = molecular target: AMP-activated protein kinase, AMPK (Homo sapiens) (UniProt P54646+O43741+P54619+Q9UGJ0+Q9Y478+Q13131+Q9UGI9); assay: AMP-dependent Kinase enzyme assay. An in vitro enzyme assay that detects ADP turnover that is directly proportional to AMPK activity. This uses naive AMPK that is activated during the assay with MK-8722; format: functional; details: 30 µM
[4] = molecular target: Sialic acid-binding Ig-like lectin 9 (Homo sapiens) (UniProt Q9Y336); assay: Hs-Siglec9 ALPHAscreen SOP 20170721; details: 10 µM
Chain of Sialic acid-binding Ig-like lectin 9 (Homo sapiens) (Q9Y336 whole entry): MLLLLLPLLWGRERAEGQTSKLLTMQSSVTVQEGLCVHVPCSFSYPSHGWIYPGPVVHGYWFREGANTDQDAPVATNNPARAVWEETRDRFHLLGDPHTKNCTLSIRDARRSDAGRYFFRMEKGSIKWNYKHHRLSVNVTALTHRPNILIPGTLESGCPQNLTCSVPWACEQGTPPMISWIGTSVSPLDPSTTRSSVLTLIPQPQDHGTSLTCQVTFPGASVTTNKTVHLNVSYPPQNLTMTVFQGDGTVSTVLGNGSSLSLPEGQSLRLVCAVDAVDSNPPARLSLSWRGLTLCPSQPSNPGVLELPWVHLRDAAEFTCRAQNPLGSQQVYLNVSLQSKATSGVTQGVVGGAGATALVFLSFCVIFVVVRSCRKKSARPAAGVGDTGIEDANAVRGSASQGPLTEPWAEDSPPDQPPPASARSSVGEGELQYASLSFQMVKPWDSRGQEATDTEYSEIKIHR

[5] = tested on: Trypanosoma cruzi; assay: Trypanosoma cruzi phosphomannomutase and mannose-1-phosphate guanylyltransferase assay; format: functional; details: 10 µM
[6] = molecular target: T2, Arginase-2, mitochondrial (Homo sapiens) (UniProt P78540); assay: in vitro enzyme assay to detect the production of urea directly proportional to the activity of Arginase II; format: functional; details: 33.3 µM; further: in the data most compounds retested in dose-response had high values
T2 sequence (whole entry): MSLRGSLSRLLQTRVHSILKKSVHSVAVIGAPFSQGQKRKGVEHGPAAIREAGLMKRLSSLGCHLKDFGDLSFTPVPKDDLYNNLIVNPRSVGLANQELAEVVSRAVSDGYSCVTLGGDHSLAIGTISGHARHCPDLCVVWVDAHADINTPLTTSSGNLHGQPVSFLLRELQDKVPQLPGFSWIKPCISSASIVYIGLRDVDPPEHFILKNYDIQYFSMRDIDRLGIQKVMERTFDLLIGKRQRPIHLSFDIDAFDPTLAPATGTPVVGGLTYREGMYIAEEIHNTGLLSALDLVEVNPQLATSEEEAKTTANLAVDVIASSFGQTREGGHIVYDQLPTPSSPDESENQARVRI

[7] = molecular target: T3, Proteasome subunit beta (Trypanosoma cruzi) (UniProt O96673); assay: Trypanosoma cruzi proteasome chymotrypsin-like activity (TcProtChymo) assay.; further: in the data most compounds retested in dose-response had high values; format: functional; details: 9.37 µM
T3 sequence (whole entry): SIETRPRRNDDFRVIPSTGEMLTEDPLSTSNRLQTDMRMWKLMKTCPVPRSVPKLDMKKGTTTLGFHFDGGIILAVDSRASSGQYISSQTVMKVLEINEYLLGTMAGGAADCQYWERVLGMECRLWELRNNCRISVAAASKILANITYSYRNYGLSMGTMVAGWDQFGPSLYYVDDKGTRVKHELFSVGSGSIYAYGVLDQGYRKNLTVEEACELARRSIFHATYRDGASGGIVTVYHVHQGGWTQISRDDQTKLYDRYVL

[8] = organism: Homo sapiens; assay: To identify inhibition of the IFN signalling (Jak-Stat) pathway via expression of an eGFP reporter gene under the control of an IFN-stimulated response element (ISRE) containing MxA promoter.; format: functional; details: 30 µM
[9] = molecular target: T4, Tyrosyl-tRNA synthetase, putative (Trypanosoma cruzi (strain CL Brener)) (UniProt Q4DSP6); assay: Trypanosoma cruzi tyrosyl tRNA synthetase (TcYRS) _High Tyrosine SOP; format: functional; details: 30 µM; further: in the data most compounds retested in dose-response had high values
T4 sequence (whole entry): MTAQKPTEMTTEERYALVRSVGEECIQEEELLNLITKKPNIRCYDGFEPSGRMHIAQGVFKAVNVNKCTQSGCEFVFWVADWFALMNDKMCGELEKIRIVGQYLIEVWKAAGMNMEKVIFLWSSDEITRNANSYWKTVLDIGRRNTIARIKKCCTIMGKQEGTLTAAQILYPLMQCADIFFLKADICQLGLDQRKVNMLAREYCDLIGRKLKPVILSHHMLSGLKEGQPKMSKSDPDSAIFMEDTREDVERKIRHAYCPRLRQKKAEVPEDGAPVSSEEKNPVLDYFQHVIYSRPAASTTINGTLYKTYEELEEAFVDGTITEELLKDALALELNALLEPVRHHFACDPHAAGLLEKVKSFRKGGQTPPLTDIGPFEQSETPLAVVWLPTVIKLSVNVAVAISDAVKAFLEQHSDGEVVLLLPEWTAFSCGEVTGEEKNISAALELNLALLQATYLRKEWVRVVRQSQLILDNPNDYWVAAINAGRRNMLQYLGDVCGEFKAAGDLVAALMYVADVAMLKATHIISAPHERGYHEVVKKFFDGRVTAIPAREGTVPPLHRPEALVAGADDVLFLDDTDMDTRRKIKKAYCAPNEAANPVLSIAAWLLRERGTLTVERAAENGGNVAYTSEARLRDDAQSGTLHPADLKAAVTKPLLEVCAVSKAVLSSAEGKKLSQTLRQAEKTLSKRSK

[10] = molecular target: T4, Tyrosyl-tRNA synthetase, putative (Trypanosoma cruzi (strain CL Brener)); assay: Trypanosoma cruzi tyrosyl tRNA synthetase (TcYRS) SOP; format: functional; details: 30 µM
[11] = molecular target: Chromo domain-containing protein 1 (Saccharomyces cerevisiae (strain ATCC 204508 / S288c) (Baker's yeast)) (UniProt P32657); assay: ScCHD-1 Enzyme Inhibition Assay; format: functional; details: 30 µM; further: in the data most compounds retested in dose-response had high values
Chain of Chromo domain-containing protein 1 (Saccharomyces cerevisiae (strain ATCC 204508 / S288c) (Baker's yeast)) (P32657 whole entry, the tested form may be a part): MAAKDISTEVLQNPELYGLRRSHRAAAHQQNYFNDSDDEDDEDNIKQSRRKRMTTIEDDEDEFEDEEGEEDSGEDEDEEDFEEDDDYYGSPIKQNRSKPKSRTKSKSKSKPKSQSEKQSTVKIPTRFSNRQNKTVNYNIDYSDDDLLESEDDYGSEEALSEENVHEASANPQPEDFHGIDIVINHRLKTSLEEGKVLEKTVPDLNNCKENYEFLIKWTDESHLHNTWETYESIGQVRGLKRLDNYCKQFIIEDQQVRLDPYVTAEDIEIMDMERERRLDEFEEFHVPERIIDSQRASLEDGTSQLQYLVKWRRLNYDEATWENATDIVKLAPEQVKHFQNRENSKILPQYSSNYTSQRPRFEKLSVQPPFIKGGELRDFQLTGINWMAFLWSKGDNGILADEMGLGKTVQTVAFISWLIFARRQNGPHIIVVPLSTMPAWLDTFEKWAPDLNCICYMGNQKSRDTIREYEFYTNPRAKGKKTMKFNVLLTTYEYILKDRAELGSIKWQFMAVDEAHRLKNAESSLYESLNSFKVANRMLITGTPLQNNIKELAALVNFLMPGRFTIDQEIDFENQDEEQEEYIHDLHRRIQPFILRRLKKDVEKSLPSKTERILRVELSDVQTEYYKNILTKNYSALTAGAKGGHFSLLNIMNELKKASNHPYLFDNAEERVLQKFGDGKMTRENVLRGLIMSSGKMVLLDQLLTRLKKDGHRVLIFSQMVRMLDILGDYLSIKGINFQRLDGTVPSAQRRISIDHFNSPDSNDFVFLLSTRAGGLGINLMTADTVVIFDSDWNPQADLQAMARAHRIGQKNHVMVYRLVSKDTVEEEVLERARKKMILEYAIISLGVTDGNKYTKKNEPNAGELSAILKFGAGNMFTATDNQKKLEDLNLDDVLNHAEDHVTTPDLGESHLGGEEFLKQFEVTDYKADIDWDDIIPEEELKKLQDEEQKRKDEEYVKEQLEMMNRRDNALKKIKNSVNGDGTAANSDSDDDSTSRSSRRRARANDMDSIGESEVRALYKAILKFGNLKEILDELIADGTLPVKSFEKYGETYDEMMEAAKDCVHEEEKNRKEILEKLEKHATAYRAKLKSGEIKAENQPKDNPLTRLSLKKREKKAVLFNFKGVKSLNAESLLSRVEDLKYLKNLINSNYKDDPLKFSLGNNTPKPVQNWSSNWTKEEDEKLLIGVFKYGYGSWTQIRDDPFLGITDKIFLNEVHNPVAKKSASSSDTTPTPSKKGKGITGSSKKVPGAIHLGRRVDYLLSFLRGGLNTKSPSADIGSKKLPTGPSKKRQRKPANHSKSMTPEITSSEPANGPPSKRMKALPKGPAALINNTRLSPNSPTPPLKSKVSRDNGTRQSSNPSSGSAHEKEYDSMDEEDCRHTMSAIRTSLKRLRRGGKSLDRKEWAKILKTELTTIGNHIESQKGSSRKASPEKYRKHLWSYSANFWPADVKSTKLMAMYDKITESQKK

| Structure (SMILES) | Percent Effect [1] | Percent Effect [2] | Percent Effect [3] | Percent Effect [4] | Percent Effect [5] | Percent Effect [6] | Percent Effect [7] | Percent Effect [8] | Percent Effect [9] | Percent Effect [10] | Percent Effect [11] |
| --- | --- | --- | --- | --- | --- | --- | --- | --- | --- | --- | --- |
| CCN(CC1CCCO1)C(=O)Nc1ccc(F)cc1OC (stereo not given) | -3.45% | 17.7% | -6.96% | 10.6% | 6.14% | 3.8% | 4.5% | -28.1% | 4.43% | 16.5% | -7.51% |
| CC(=O)N1CCOCC2(CN(Cc3ccc(C)o3)CCO2)C1 (stereo not given) | -8.61% | 2.67% | 0.553% | -4.1% | 0.591% | 0.699% | 1.67% | 17.8% | 3.19% | 1.28% | -4.82% |
| Cc1nc(CN2CCCN(C(=O)C3(C#N)CCCCC3)CC2)cs1 | -5.19% | 5.06% | -4.31% | 9.63% | -1.79% | 0% | 7.12% | 13.8% | 6.4% | 13.9% | -3.28% |
| c1ccc(-c2noc(CN3CCc4cncnc4C3)n2)nc1 | -3.61% | 10.5% | -27.7% | 10.3% | 8.65% | 1.92% | 9.02% | -4.25% | 13.2% | 12.2% | -10.6% |
| Cc1occc1C(=O)N1CCC2(CCC(=O)N(CC(N)=O)C2)CC1 | -6.56% | -4.17% | 0.341% | 3.65% | -3.6% | 2.21% | 10.9% | 3% | -2.1% | -7.69% | -2.07% |
| CC(C)c1ncc2c(n1)CN(Cc1cccc(C#N)c1)CC2 | -3.01% | 0% | -28.8% | 8.37% | 4.89% | 3.06% | 5.01% | -9.04% | 5.39% | 4.88% | 2.88% |
| Cc1noc(C)c1CNCC1CCN(CC(O)c2ccccc2)CC1 (stereo not given) | -1.37% | 11.4% | -4.26% | 6.03% | -1.54% | -1.5% | 9.09% | -17.5% | 4.17% | 17.7% | -18% |
| CN1C(=O)C(c2ccccc2)CC12CCN(CCOCCO)CC2 (stereo not given) | 1.44% | 10.7% | -6.48% | 0.314% | -9.64% | 3.12% | 19.2% | 15.2% | 3.83% | -8.64% | -5.07% |
| CCc1c(C)nc2n(c1=O)CC(C(=O)Nc1ccccc1F)CS2 (stereo not given) | -5.58% | 18.2% | -0.318% | 8.95% | 0.888% | -1.94% | 7.83% | 9.05% | 6.35% | 16.7% | -4.84% |
| Cc1nc(C)n(CC2CN(Cc3cccc(C(N)=O)c3)CCO2)n1 (stereo not given) | -1.88% | -5.41% | 5.74% | -4.05% | -4.69% | 0% | 9.72% | -7.92% | 5.94% | 6.1% | 7.72% |
